# Experimental data from PubChem BioAssay (NCI).
# Compounds without any hit were thinned out: in the full panel of roughly 79,000, 15% have a hit. Unmarked numbers belong to inactive results. Calls of active or inactive are those of the source. Rule as the data show it: active = growth inhibition above about 70%; inactive = the rest.
# How the values were obtained:
# [1] = NCI Yeast Anticancer Drug Screen. Data for the rad52 strain (AID 147);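 also: 0% = growth of vehicle-treated control cultures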; conditions: S. cerevisiae rad52 mutant growth inhibition, hits give high values
# Procedure, shortened: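 Growth of repair-deficient yeast cells was compared between compound-treated and vehicle-treated cultures to give percent inhibition.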
# [2] = NCI Yeast Anticancer Drug Screen. Data for the wt1 strain (AID 149);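 also: 0% = growth of vehicle-treated wt1 cultures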; conditions: S. cerevisiae wt1 strain (SPY 50644) growth inhibition, hits give high values
# Procedure, shortened: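 Readout: yeast growth inhibition, normalised to vehicle controls, in the wt1 strain exposed to test compounds.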
# [3] = NCI Yeast Anticancer Drug Screen. Data for the rad50EPP+ strain (AID 151);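 also: 0% = growth of vehicle-treated control cultures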; conditions: S. cerevisiae rad50 mutant strain, hits give high values
# Procedure, shortened: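 Measured: growth inhibition of rad50EPP+ yeast. Reference: vehicle-treated controls. Screen uses strains with defined genetic alterations in DNA damage repair or cell cycle control.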
# [4] = NCI Yeast Anticancer Drug Screen. Data for the mgt1 strain (AID 153); conditions: S. cerevisiae mgt1 mutant growth inhibition, hits give high values
# Procedure, shortened: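 Compounds were applied to mgt1 mutant yeast, and growth was then compared against vehicle-treated control cultures to give percent inhibition.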
# [5] = NCI Yeast Anticancer Drug Screen. Data for the rad50 strain (AID 155);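 also: 0% = growth of vehicle-only cultures of the same strain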; conditions: S. cerevisiae rad50 strain growth inhibition, hits give high values
# Procedure, shortened: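 Compounds were tested on a yeast strain with an engineered DNA damage repair alteration; the reported value is growth inhibition normalised to vehicle treatment.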
# [6] = NCI Yeast Anticancer Drug Screen. Data for the mec2-1 strain (AID 157); conditions: S. cerevisiae mec2-1 strain, hits give high values
# Procedure, shortened: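 Compounds were applied to mec2-1 yeast cells. Their growth was then compared with that of vehicle-treated cultures to give growth inhibition.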
# [7] = NCI Yeast Anticancer Drug Screen. Data for the rad14 strain (AID 159);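 also: 0% = growth of vehicle-treated control cultures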; conditions: S. cerevisiae rad14 strain growth inhibition, hits give high values
# Procedure, shortened: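 Compound-treated yeast with a defined DNA-repair lesion; growth inhibition normalised to vehicle-treated cultures.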
# [8] = NCI Yeast Anticancer Drug Screen. Data for the sgs1 mgt1 strain (AID 161);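 also: 0% = growth of cultures given vehicle only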; conditions: S. cerevisiae sgs1 mgt1 strain, hits give high values
# Procedure, shortened: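 Percent growth inhibition was derived by comparing compound-exposed mutant yeast with vehicle-exposed cultures. The strain carries alterations in DNA damage repair.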
# [9] = NCI Yeast Anticancer Drug Screen. Data for the CLN2oe strain (AID 163);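 also: 0% = growth of vehicle-only control cultures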; conditions: S. cerevisiae CLN2oe strain, hits give high values
# Procedure, shortened: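 Cells of an engineered yeast line with disturbed cell-cycle regulation are treated with compound. Inhibition of growth is then calculated relative to the vehicle-treated reference.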
# [10] = NCI Yeast Anticancer Drug Screen. Data for the cln2 rad14 strain (AID 165);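 also: 0% = growth equal to vehicle treated cultures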; conditions: S. cerevisiae cln2 rad14 strain, hits give high values
# Procedure, shortened: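 Strain: cln2 rad14 yeast, altered in cell cycle control and DNA damage repair. Read-out: growth inhibition vs vehicle.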
# [11] = NCI Yeast Anticancer Drug Screen. Data for the bub3 strain (AID 167); conditions: S. cerevisiae bub3 mutant strain, hits give high values
# Procedure, shortened: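 Growth of a checkpoint-deficient yeast mutant is measured after compound exposure. Values represent inhibition relative to vehicle.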
# [12] = NCI Yeast Anticancer Drug Screen. Data for the wt2 strain (AID 169);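 also: 0% = growth of vehicle-treated yeast cultures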; conditions: S. cerevisiae wt2 strain growth inhibition, hits give high values
# Procedure, shortened: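 Growth of compound-treated yeast is measured and expressed as inhibition relative to vehicle-only controls.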
# [13] = NCI Yeast Anticancer Drug Screen. Data for the mlh1 strain (AID 171);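 also: 0% = growth of vehicle-treated control cultures of the same strain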; conditions: S. cerevisiae mlh1 strain growth inhibition, hits give high values
# Procedure, shortened: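 Test agents were incubated with yeast bearing a defined DNA damage repair or cell cycle control alteration; values are growth inhibition normalised to vehicle-treated cultures.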
# [14] = NCI Yeast Anticancer Drug Screen. Data for the sgs1 strain (AID 173);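 also: 0% = growth of vehicle-only control cultures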; conditions: S. cerevisiae sgs1 mutant, hits give high values
# Procedure, shortened: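 Strain with an altered DNA repair or cell cycle pathway exposed to compound. Growth then measured. Value = inhibition versus vehicle control.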
# [15] = NCI Yeast Anticancer Drug Screen. Data for the mlh1 rad18 strain (AID 175); conditions: S. cerevisiae mlh1 rad18 strain growth inhibition, hits give high values
# Procedure, shortened: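 A repair-deficient yeast strain is exposed to test compound, and growth is scored relative to vehicle-treated controls.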
# [16] = NCI Yeast Anticancer Drug Screen. Data for the rad18 strain (AID 177); conditions: S. cerevisiae rad18 mutant growth inhibition, hits give high values
# Procedure, shortened: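 DNA-repair-defective yeast; compound treatment; growth inhibition scored against vehicle.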
# [17] = at 5.0 µM (retest, dose inferred, filed as 0.5)
# [18] = at 50.0 µM (retest, dose inferred, filed as 5.0)
compound,measurement,setting,value
CC(=O)/C=C/c1cccc([N+](=O)[O-])c1,growth inhibition,[1]; at 1.2 µM,2%
same,growth inhibition,[1]; at 3.7 µM,4%
same,growth inhibition,[1]; at 11.0 µM,9%
same,growth inhibition,[1]; at 33.0 µM,29%
same,growth inhibition,[1]; at 100.0 µM,86% (active)
same,growth inhibition,[2]; at 1.2 µM,1%
same,growth inhibition,[2]; at 3.7 µM,4%
same,growth inhibition,[2]; at 11.0 µM,8%
same,growth inhibition,[2]; at 33.0 µM,16%
same,growth inhibition,[2]; at 100.0 µM,68%
same,growth inhibition,[3]; at 1.2 µM,3%
same,growth inhibition,[3]; at 3.7 µM,7%
same,growth inhibition,[3]; at 11.0 µM,29%
same,growth inhibition,[3]; at 33.0 µM,81% (active)
same,growth inhibition,[3]; at 100.0 µM,98% (active)
same,growth inhibition,[4]; at 1.2 µM,1%
same,growth inhibition,[4]; at 3.7 µM,2%
same,growth inhibition,[4]; at 11.0 µM,7%
same,growth inhibition,[4]; at 33.0 µM,48%
same,growth inhibition,[4]; at 100.0 µM,94% (active)
same,growth inhibition,[5]; at 1.2 µM,0%
same,growth inhibition,[5]; at 3.7 µM,3%
same,growth inhibition,[5]; [17],-4%
same,growth inhibition,[5]; at 11.0 µM,8%
same,growth inhibition,[5]; at 33.0 µM,20%
same,growth inhibition,[5]; [18],84% (active)
same,growth inhibition,[5]; at 50.0 µM,82% (active)
same,growth inhibition,[5]; at 100.0 µM,89% (active)
same,growth inhibition,[6]; at 1.2 µM,0%
same,growth inhibition,[6]; at 3.7 µM,2%
same,growth inhibition,[6]; [17],2%
same,growth inhibition,[6]; at 11.0 µM,3%
same,growth inhibition,[6]; at 33.0 µM,29%
same,growth inhibition,[6]; [18],56%
same,growth inhibition,[6]; at 50.0 µM,51%
same,growth inhibition,[6]; at 100.0 µM,95% (active)
same,growth inhibition,[7]; at 1.2 µM,-2%
same,growth inhibition,[7]; at 3.7 µM,0%
same,growth inhibition,[7]; at 11.0 µM,7%
same,growth inhibition,[7]; at 33.0 µM,21%
same,growth inhibition,[7]; at 100.0 µM,91% (active)
same,growth inhibition,[8]; [17],-3%
same,growth inhibition,[8]; [18],85% (active)
same,growth inhibition,[8]; at 50.0 µM,48%
same,growth inhibition,[9]; at 1.2 µM,-2%
same,growth inhibition,[9]; at 3.7 µM,-2%
same,growth inhibition,[9]; at 11.0 µM,1%
same,growth inhibition,[9]; at 33.0 µM,6%
same,growth inhibition,[9]; at 100.0 µM,44%
same,growth inhibition,[10]; [17],5%
same,growth inhibition,[10]; [18],4%
same,growth inhibition,[10]; at 50.0 µM,6.15%
same,growth inhibition,[11]; at 1.2 µM,-4%
same,growth inhibition,[11]; at 3.7 µM,-5%
same,growth inhibition,[11]; [17],31%
same,growth inhibition,[11]; at 11.0 µM,-2%
same,growth inhibition,[11]; at 33.0 µM,28%
same,growth inhibition,[11]; [18],89% (active)
same,growth inhibition,[11]; at 50.0 µM,72.4% (active)
same,growth inhibition,[11]; at 100.0 µM,91% (active)
same,growth inhibition,[12]; at 1.2 µM,1%
same,growth inhibition,[12]; at 3.7 µM,4%
same,growth inhibition,[12]; at 11.0 µM,10%
same,growth inhibition,[12]; at 33.0 µM,28%
same,growth inhibition,[12]; at 100.0 µM,88% (active)
same,growth inhibition,[13]; at 1.2 µM,2%
same,growth inhibition,[13]; at 3.7 µM,1%
same,growth inhibition,[13]; at 11.0 µM,10%
same,growth inhibition,[13]; at 33.0 µM,32%
same,growth inhibition,[13]; at 100.0 µM,95% (active)
same,growth inhibition,[14]; at 1.2 µM,1%
same,growth inhibition,[14]; at 3.7 µM,7%
same,growth inhibition,[14]; at 11.0 µM,15%
same,growth inhibition,[14]; at 33.0 µM,50%
same,growth inhibition,[14]; at 100.0 µM,95% (active)
same,growth inhibition,[15]; [17],12%
same,growth inhibition,[15]; [18],94% (active)
same,growth inhibition,[15]; at 50.0 µM,81.7% (active)
same,growth inhibition,[16]; at 1.2 µM,1%
same,growth inhibition,[16]; at 3.7 µM,2%
same,growth inhibition,[16]; at 11.0 µM,21%
same,growth inhibition,[16]; at 33.0 µM,22%
same,growth inhibition,[16]; at 100.0 µM,77% (active)
Clc1nc(Cl)nc(Nc2cccc3ccccc23)n1,growth inhibition,[1]; at 1.2 µM,13%
same,growth inhibition,[1]; at 3.7 µM,32%
same,growth inhibition,[1]; at 11.0 µM,64%
same,growth inhibition,[1]; at 33.0 µM,93% (active)
same,growth inhibition,[1]; at 100.0 µM,98% (active)
same,growth inhibition,[2]; at 1.2 µM,6%
same,growth inhibition,[2]; at 3.7 µM,14%
same,growth inhibition,[2]; at 11.0 µM,36%
same,growth inhibition,[2]; at 33.0 µM,88% (active)
same,growth inhibition,[2]; at 100.0 µM,98% (active)
same,growth inhibition,[3]; at 1.2 µM,21%
same,growth inhibition,[3]; at 3.7 µM,50%
same,growth inhibition,[3]; at 11.0 µM,49%
same,growth inhibition,[3]; at 33.0 µM,85% (active)
same,growth inhibition,[3]; at 100.0 µM,95% (active)
same,growth inhibition,[4]; at 1.2 µM,18%
same,growth inhibition,[4]; at 3.7 µM,26%
same,growth inhibition,[4]; at 11.0 µM,54%
same,growth inhibition,[4]; at 33.0 µM,95% (active)
same,growth inhibition,[4]; at 100.0 µM,98% (active)
same,growth inhibition,[5]; at 1.2 µM,4%
same,growth inhibition,[5]; at 3.7 µM,21%
same,growth inhibition,[5]; [17],29%
same,growth inhibition,[5]; at 11.0 µM,52%
same,growth inhibition,[5]; at 33.0 µM,93% (active)
same,growth inhibition,[5]; [18],92% (active)
same,growth inhibition,[5]; at 50.0 µM,86.9% (active)
same,growth inhibition,[5]; at 100.0 µM,97% (active)
same,growth inhibition,[6]; at 1.2 µM,23%
same,growth inhibition,[6]; at 3.7 µM,42%
same,growth inhibition,[6]; [17],10%
same,growth inhibition,[6]; at 11.0 µM,58%
same,growth inhibition,[6]; at 33.0 µM,97% (active)
same,growth inhibition,[6]; [18],96% (active)
same,growth inhibition,[6]; at 50.0 µM,90% (active)
same,growth inhibition,[6]; at 100.0 µM,98% (active)
same,growth inhibition,[7]; at 1.2 µM,-4%
same,growth inhibition,[7]; at 3.7 µM,15%
same,growth inhibition,[7]; at 11.0 µM,48%
same,growth inhibition,[7]; at 33.0 µM,95% (active)
same,growth inhibition,[7]; at 100.0 µM,98% (active)
same,growth inhibition,[8]; [17],19%
same,growth inhibition,[8]; [18],39%
same,growth inhibition,[8]; at 50.0 µM,86.7% (active)
same,growth inhibition,[9]; at 1.2 µM,26%
same,growth inhibition,[9]; at 3.7 µM,31%
same,growth inhibition,[9]; at 11.0 µM,51%
same,growth inhibition,[9]; at 33.0 µM,94% (active)
same,growth inhibition,[9]; at 100.0 µM,99% (active)
same,growth inhibition,[10]; [17],44%
same,growth inhibition,[10]; [18],95% (active)
same,growth inhibition,[10]; at 50.0 µM,71.4% (active)
same,growth inhibition,[11]; at 1.2 µM,33%
same,growth inhibition,[11]; at 3.7 µM,45%
same,growth inhibition,[11]; [17],64%
same,growth inhibition,[11]; at 11.0 µM,80% (active)
same,growth inhibition,[11]; at 33.0 µM,96% (active)
same,growth inhibition,[11]; [18],97% (active)
same,growth inhibition,[11]; at 50.0 µM,86.2% (active)
same,growth inhibition,[11]; at 100.0 µM,99% (active)
same,growth inhibition,[12]; at 1.2 µM,-12%
same,growth inhibition,[12]; at 3.7 µM,15%
same,growth inhibition,[12]; at 11.0 µM,51%
same,growth inhibition,[12]; at 33.0 µM,93% (active)
same,growth inhibition,[12]; at 100.0 µM,98% (active)
same,growth inhibition,[13]; at 1.2 µM,27%
same,growth inhibition,[13]; at 3.7 µM,51%
same,growth inhibition,[13]; at 11.0 µM,85% (active)
same,growth inhibition,[13]; at 33.0 µM,97% (active)
same,growth inhibition,[13]; at 100.0 µM,98% (active)
same,growth inhibition,[14]; at 1.2 µM,31%
same,growth inhibition,[14]; at 3.7 µM,47%
same,growth inhibition,[14]; at 11.0 µM,77% (active)
same,growth inhibition,[14]; at 33.0 µM,96% (active)
same,growth inhibition,[14]; at 100.0 µM,98% (active)
same,growth inhibition,[15]; [17],69%
same,growth inhibition,[15]; [18],94% (active)
same,growth inhibition,[15]; at 50.0 µM,80.3% (active)
same,growth inhibition,[16]; at 1.2 µM,11%
same,growth inhibition,[16]; at 3.7 µM,14%
same,growth inhibition,[16]; at 11.0 µM,50%
same,growth inhibition,[16]; at 33.0 µM,91% (active)
same,growth inhibition,[16]; at 100.0 µM,98% (active)
